# Measured values taken from PubChem BioAssay (Tox21).
# Where “and” joins values, the source holds several entries; their conditions need not be identical. Equal values may be shown once. Records with an inconclusive call do not appear. Where a call stands in place of a potency, no number is given. A structure can be active in one record and inactive in another. Calls of active or inactive are those of the source. Unless noted, calls come from the whole dose curve; as a rule, active = well fitted curve in the direction sought with a large enough effect in the repeat runs; inconclusive = weak or mixed curves; inactive = no such curve, though single readings can be large; an effect the other way counts as inactive or inconclusive.
# Key:
# [1] = qHTS assay to identify small molecule agonists of the vitamin D receptor (VDR) signaling pathway - cell viability counter screen (AID 743224); note: nearly all actives have a fitted effect of over 50% in size; note: potency is the fitted concentration of half-maximal effect
# Summary of the method: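 Counter screen run in the same wells as the VDR-bla reporter assay: CellTiter-Glo luminescence, 30 min at room temperature, after 16 h compound treatment at 37C of cells pre-plated for 4 h.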
# [2] = qHTS assay to identify small molecule antagonists of the vitamin D receptor (VDR) signaling pathway - cell viability counter screen (AID 743225); note: nearly all actives have a fitted effect of over 50% in size; note: potency is the fitted concentration of half-maximal effect
# Summary of the method: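 In this counter screen, VDR-bla HEK 293T cells receive test compound plus 3 nM final calcitriol for 16 h at 37C. Room-temperature steps of 2 h with the beta-lactamase substrate, then 30 min with CellTiter-Glo, precede the luminescence read.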
# [3] = qHTS assay to identify small molecule agonists of the NFkB signaling pathway (AID 1159509; active = well fitted curve in the direction sought with a large enough effect in the signal ratio in the repeat runs, not every such curve was filed as active; the % refers to the signal ratio; note: series mostly up to about 61 µM)
# Summary of the method: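 Agonist activity was read as beta-lactamase-driven FRET change (460 and 530 nm emission, 405 nm excitation) following 1.5 hr substrate loading at room temperature. Beforehand, ME-180 NFkB-bla reporter cells were treated with compounds for 5 hr at 37 C.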
# [4] = qHTS assay to identify small molecule antagonists of the retinoid-related orphan receptor gamma (ROR-gamma) signaling pathway - cell viability counter screen (AID 1159520); note: nearly all actives have a fitted effect of over 50% in size; note: potency is the fitted concentration of half-maximal effect
# Summary of the method: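 Tet-on ROR gamma CHO cells were given compounds for 2 hr, then doxycycline hyclate at 1 uM final, and incubated 16 hr at 37 C. Viability was measured as ATP content by CellTiter-Glo luminescence.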
# [5] = qHTS assay to identify small molecule agonists of the AP-1 signaling pathway - cell viability counter screen (AID 1159525; calls by dose curve; note: nearly all actives have a fitted effect of over 55% in size; note: potency is the fitted concentration of half-maximal effect)
# Summary of the method: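 Same-well cytotoxicity counter screen of the Tox21 10K library in ME-180 cells. The readout is ATP-dependent luminescence after 5 h compound treatment. Data are normalised to DMSO and tetra n-octyl ammonium bromide controls.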
# [6] = qHTS assay to identify small molecule agonists of the NFkB signaling pathway - cell viability counter screen (AID 1159515; calls by dose curve; note: series mostly up to about 61 µM; nearly all actives have a fitted effect of over 55% in size)
# Summary of the method: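 Read by CellTiter-Glo luminescence (30 min, room temperature) in the wells also used for the beta-lactamase FRET read. ME-180 NFkB-bla cells at 2,000 per well were plated overnight, then exposed to compound for 5 hr at 37 C.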
# [7] = qHTS assay to identify small molecule agonists of the endoplasmic reticulum stress response signaling pathway (AID 1159516; active = well fitted activation curve with a large enough effect in the signal ratio in the repeat runs, not every such curve was filed as active; the % refers to the signal ratio; note: potency is the fitted concentration of half-maximal effect)
# Summary of the method: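 Ratiometric FRET readout (405 nm excitation; 460 and 530 nm emission) of a beta-lactamase gene driven by the ER stress response element, after 2 hr substrate loading. HeLa ESRE-bla cells were seeded overnight and treated with compounds for only 5 hr at 37 C.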
# [8] = qHTS assay to identify small molecule agonists of the endoplasmic reticulum stress response signaling pathway - cell viability counter screen (AID 1159517; calls by dose curve; note: series mostly up to about 61 µM; nearly all actives have a fitted effect of over 50% in size)
# Summary of the method: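 In parallel with the ESRE reporter read, cytotoxicity was scored by CellTiter-Glo luminescence (30 min, room temperature) on HeLa ESRE-bla cells dosed for 5 hr.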
# [9] = molecular target: Nuclear receptor ROR-gamma (Homo sapiens) (UniProt P51449); test: qHTS assay to identify small molecule antagonists of the retinoid-related orphan receptor gamma (ROR-gamma) signaling pathway (AID 1159521; note: nearly all actives have a fitted effect of over 50% in size; note: potency is the fitted concentration of half-maximal effect)
# Summary of the method: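 Screening format: cell-based luciferase reporter in CHO cells with doxycycline-inducible RORγ. Compound pre-exposure lasts 2 h, doxycycline is 1 uM final, induction runs 16 h at 37 C, and ONE-Glo luminescence is read.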
# [10] = qHTS assay to identify small molecule agonists of the AP-1 signaling pathway (AID 1159526; calls by dose curve; note: potency is the fitted concentration of half-maximal effect)
SMILES,Potency [1],Potency [2],outcome [3],Potency [4],Potency [5],Potency [6],Potency [7],Potency [8],Potency [9],Potency [10],activation [10]
COc1ccc(OC(F)(F)F)cc1CN[C@H]1CCCN[C@H]1c1ccccc1,54.9 µM (active),49 µM (active),inactive,inactive,,,,,,,
C1CCC(C(CC2CCCCN2)C2CCCCC2)CC1 (stereo not drawn),,21.3 µM (active),inactive,26.6 µM (active),23.9 µM (active),,,,,,
CN(C)CCOC(c1ccccc1)c1ccccc1,inactive,inactive,,inactive,inactive,inactive,inactive,inactive,inactive,49.3 µM (active),
Nc1c(N=Nc2ccc(-c3ccc(N=Nc4cc(S(=O)(=O)O)c5ccccc5c4N)cc3)cc2)cc(S(=O)(=O)O)c2ccccc12,inactive,inactive,inactive,,inactive,,,,,,
Nc1ccc([N+](=O)[O-])cc1O,,,inactive,inactive,inactive,,,,,inactive,
CN[C@H]1CC[C@@H](c2ccc(Cl)c(Cl)c2)c2ccccc21,13.3 µM (active),23.9 µM (active),inactive,inactive,inactive,,,,inactive,,
NS(=O)(=O)O,inactive,inactive,,inactive,inactive,inactive,inactive,inactive,inactive,inactive,
O=C(Nc1ncc([N+](=O)[O-])s1)c1cccs1,,,inactive,13.3 µM (active),,,,,,,
O=C(O)c1ccccc1,inactive,inactive,,inactive,inactive,inactive,inactive,inactive,,inactive,
C1=CC2C3C=CC(C3)C2C1 (stereo not drawn),inactive,,inactive,inactive,inactive,,,,,,
F[B-](F)(F)F,inactive,inactive,,inactive,inactive,inactive,inactive,inactive,inactive and 49.2 µM (active),inactive,
Nc1ccc2c(c1)CN1C(=O)c3ccccc3C1=N2,inactive,inactive,inactive,,,,,inactive,,,-1.9% [at 15.8 µM] (inactive)
CN1CCC[C@H]1c1cccnc1,inactive,inactive,,inactive,inactive,inactive,inactive,inactive,inactive,inactive,
C=C1CC[C@H](O)C/C1=C\C=C1/CCC[C@]2(C)[C@@H]([C@H](C)CCCC(C)C)CC[C@@H]12,,,inactive,60.6 µM (active),inactive,,,,,,
C/C=C/C=C/C(=O)O,inactive,inactive,,inactive,inactive,inactive,inactive,inactive,inactive,inactive,
O=c1[nH]cnc2c1ncn2[C@H]1CC[C@@H](CO)O1,inactive,inactive,,inactive,inactive,inactive,inactive,inactive,,inactive,
Oc1ccccc1,inactive,inactive,,inactive,inactive,inactive,inactive,inactive,inactive,inactive,
NC(=O)n1c(O)c(C(=O)c2cccs2)c2cc(Cl)ccc21,,inactive,inactive,,inactive,,,,6.68 µM (active),inactive,
Cc1ncc([N+](=O)[O-])n1CCO,inactive,inactive,,inactive,inactive,inactive,inactive,inactive,inactive,inactive,
CN(C)C(=O)Nc1ccc(Cl)c(Cl)c1,inactive,inactive,,inactive,inactive,inactive,inactive,inactive,inactive,inactive,
COc1cccc(O)c1O,57.1 µM (active),inactive,inactive,,inactive,,,inactive,63.5 µM (active),,
Cc1cc(=O)oc2cc(O)ccc12,inactive,inactive,,inactive,inactive,inactive,49 µM (active) and 19 µM (active),inactive,,inactive,
COc1ccc2cc(S(=O)(=O)N[C@H](CC(=O)N[C@H](Cc3ccc(CN4[C@H](C)CCC[C@@H]4C)cc3)C(=O)N(C)C(C)C)c3ccc4c(c3)OCO4)ccc2c1,52 µM (active),20.7 µM (active),inactive,,,,,,13 µM (active),,

SMILES,Potency [1],Potency [2],outcome [3],Potency [4],Potency [5],Potency [6],Potency [7],Potency [8],Potency [9],Potency [10],activation [10]
CCN(Cc1c(F)cccc1Cl)c1c([N+](=O)[O-])cc(C(F)(F)F)cc1[N+](=O)[O-],inactive,,inactive,inactive,,,,,,,
O=CC(=O)c1ccccc1,inactive,inactive,inactive,inactive,inactive,,,,,,
CCCCCCCC(=O)OCC(COC(=O)CCCCCCC)OC(=O)CCCCCCC,inactive,inactive,,inactive,inactive,inactive,inactive,inactive,inactive,inactive,
Nc1ccc(O)c([N+](=O)[O-])c1,,,inactive,inactive,inactive,,,,,,
CC(C)C(=O)Nc1ccc([N+](=O)[O-])c(C(F)(F)F)c1,inactive,inactive,,inactive,inactive,inactive,inactive,inactive,28.1 µM (active) and 10.9 µM (active) and 33.5 µM (active),inactive,
O=c1[nH]cc(F)c(=O)[nH]1,inactive,inactive,,inactive,inactive,inactive,inactive,inactive,4.49 µM (active) and inactive,inactive,
O=C1O[C@H]([C@@H](O)CO)C(O)=C1O,inactive,inactive,,inactive,inactive,inactive,inactive,,inactive,inactive,
NS(=O)(=O)c1cc2c(cc1Cl)NCNS2(=O)=O,inactive,inactive,,inactive,inactive,inactive,inactive,,inactive,inactive,
Nc1ccc(S(N)(=O)=O)cc1,inactive,inactive,,inactive,inactive,inactive,inactive,inactive,,inactive,
CC(O)(P(=O)(O)O)P(=O)(O)O,inactive,inactive,,inactive,inactive,inactive,inactive,inactive,,inactive,
CN1CCc2cccc3c2[C@H]1Cc1ccc(O)c(O)c1-3,49.5 µM (active) and 16.3 µM (active) and 26.6 µM (active),49.5 µM (active) and 11.5 µM (active),,69.3 µM (active),inactive,inactive,inactive,,27.6 µM (active) and 20.4 µM (active) and inactive,inactive,
Cc1cn([C@H]2C=C[C@@H](CO)O2)c(=O)[nH]c1=O,inactive,inactive,,inactive,inactive,inactive,inactive,,inactive,inactive,
OC[C@H]1O[C@H](O[C@]2(CCl)O[C@H](CCl)[C@@H](O)[C@@H]2O)[C@H](O)[C@@H](O)[C@H]1Cl,inactive,inactive,,inactive,inactive,inactive,inactive,inactive,,inactive,
CC(=O)Nc1c(I)c(NC(C)=O)c(I)c(C(=O)O)c1I,,,,inactive,inactive,inactive,inactive,,inactive,inactive,
CCN(CC)C(=O)c1cccc(C)c1,inactive,inactive,,inactive,inactive,inactive,inactive,inactive,,inactive,
COc1ccc2c(c1)c(CC(=O)O)c(C)n2C(=O)c1ccc(Cl)cc1,inactive,inactive,,inactive,inactive,inactive,inactive,inactive,,inactive,
CCc1nc(N)nc(N)c1-c1ccc(Cl)cc1,17.4 µM (active),,,inactive,inactive,inactive,inactive,,inactive,,
COc1ccc(CN(CCN(C)C)c2ccccn2)cc1,inactive,inactive,,inactive,inactive,inactive,inactive,inactive,,,
CC12CCC(CC1)C(C)(C)O2,inactive,inactive,,inactive,inactive,inactive,inactive,,inactive,inactive,
Cc1cccc(C)c1,inactive,inactive,,inactive,inactive,inactive,inactive,,inactive,inactive,
C=CCc1ccc(O)c(OC)c1,inactive,inactive,,inactive,inactive,inactive,inactive,inactive,,inactive,
Cc1c(C(=O)O)c(O)cc2c1C(=O)c1c(O)c([C@@H]3O[C@H](CO)[C@@H](O)[C@H](O)[C@H]3O)c(O)c(O)c1C2=O,inactive,inactive,,inactive,inactive,inactive,inactive,,inactive,inactive,
